The results in this text go back to PubChem BioAssay AID1347043 (National Center for Advancing Translational Sciences (NCATS), 2019).

Among all 76,000 compounds or so, about 1,900 (2.5%) were called active. Not shown: some 5% with an inconclusive outcome. Calls follow the shape of the dose curve; as a rule, active = well fitted inhibition curve with a large enough effect; inconclusive = small, poorly fitted or top-dose-only effect; inactive = flat fitted curve, though single readings scatter. What follows is part of a selection rich in actives, with near analogues and random picks from the rest. Entries that show only a call come without a potency.
Potency is read from the fitted curve at half-maximal effect.

Luciferin 4-monooxygenase (Photinus pyralis), sequence (P08659 whole entry, looked up): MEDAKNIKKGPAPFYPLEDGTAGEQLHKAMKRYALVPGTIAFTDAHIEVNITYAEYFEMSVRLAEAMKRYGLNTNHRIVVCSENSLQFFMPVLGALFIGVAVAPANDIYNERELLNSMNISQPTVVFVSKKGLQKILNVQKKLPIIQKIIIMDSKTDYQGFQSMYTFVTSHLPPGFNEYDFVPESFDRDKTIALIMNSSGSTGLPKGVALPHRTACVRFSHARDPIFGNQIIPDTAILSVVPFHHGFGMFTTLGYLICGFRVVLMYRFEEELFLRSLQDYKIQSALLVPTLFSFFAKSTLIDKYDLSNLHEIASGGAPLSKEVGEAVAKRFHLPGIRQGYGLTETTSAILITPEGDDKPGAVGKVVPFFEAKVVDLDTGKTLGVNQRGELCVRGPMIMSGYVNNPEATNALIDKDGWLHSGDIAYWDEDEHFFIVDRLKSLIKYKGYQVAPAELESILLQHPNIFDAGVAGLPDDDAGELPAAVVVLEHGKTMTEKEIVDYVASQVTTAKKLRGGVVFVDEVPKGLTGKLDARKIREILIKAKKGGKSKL

This test deals with Luciferin 4-monooxygenase (Photinus pyralis) (UniProt P08659). Nature of the test: Firefly luciferase inhibition profiling of diverse chemical library using quantitative high-throughput screening. Also: nearly all actives have a fitted effect of over 65% in size. The conditions noted are these: purified P. pyralis luciferase, luminescence, biochemical; series mostly up to 115 µM. Put shortly:
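Inhibitors were tested against purified firefly luciferase in a biochemical, low-substrate format (both substrates at 10uM) and luminescence measured with a CCD imager.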
Regarding `COc1cncc(-c2cccc(COc3ccc4c(cnn4CC[S+](C)(=O)[O-])c3)c2)c1`, the Potency result was “inactive”. For the compound `COc1ccc(C2Cn3cnc(C(=O)N4CCC(C(=O)NCc5cccc(F)c5)CC4)c3CO2)cc1` (configuration not stated), the Potency result is “inactive”. The figure for `OCc1cccc(-c2cc3c(cn2)CN(Cc2ccccc2)CCN3)c1` is 14.1 µM (active); for `COc1ccc(CN2CCc3oc(C)c(C(=O)NC(C)Cn4ccc(C)n4)c3C2)cc1` (configuration not stated) it is “inactive”; for `Cc1ccsc1C(=O)NCC1Cn2cccc2C(=O)N1Cc1ccccc1` (configuration not stated) it is “inactive”. The entry for `CCc1cccc(C)c1NC(=O)Cn1ccn2nc(-c3ccc(F)cc3)c(CO)c2c1=O` is “inactive”. The entry for `CC(=O)N1CCC(C(=O)NCC2CCN(c3cc(-c4ccc(C)cc4)[nH]n3)CC2)CC1` is “inactive”; for `O=C(NCc1ccccc1C(F)(F)F)c1cc2n(n1)CC(c1ccc3c(c1)OCO3)OC2` (configuration not stated) it is “inactive”. With `Cc1ccc(-c2nc(CNS(=O)(=O)C3CC3)[nH]c2-c2ccccn2)cc1`, the Potency result is “inactive”. The figure for `O=C([C@@H]1C[C@@H](O)[C@H](O)[C@@H]2NC(=S)N(c3ccc(OC(F)(F)F)cc3)[C@@H]21)N1CCCCC1` is 14.1 µM (active); for `Cc1ccc(C(=O)N2CCC(c3nn(-c4ccccc4)c(=O)[nH]3)CC2)cc1` it is “inactive”; for `CC(=O)N1CCc2sc(C(=O)NCc3ccc(F)cc3Cl)cc2C1` it is “inactive”. Turning to `C=CCN(C)C(=O)[C@@H](C)C1CC[C@@]2(C)Cc3sc(Nc4c(Cl)cccc4Cl)nc3[C@@H](C)[C@@H]2[C@H]1O` (some centres not stated), the Potency entry was “inactive”. With `Cc1nn(-c2ccc(C(C)C)cc2)c(C)c1[C@@H]1C=C[C@@H](NC(=O)Nc2ccccc2)C1` the figure was 3.55 µM (active); with `CCN1c2cc(C(=O)Nc3ccc(OC)c(F)c3)ccc2C(=O)N2CCCCC21` (configuration not stated), “inactive”; with `O=C1c2cnc(-c3ccc(O)c(F)c3)nc2OCCN1Cc1ccccc1`, 22.4 µM (active). The entry for `O=C(c1ccncc1)N1CCC(c2cc(-c3ccc(F)cc3)n[nH]2)CC1` is “inactive”; for `CC(C)Oc1ccc(CNC(=O)C2Cn3cccc3C(=O)N2Cc2cccnc2)cc1` (configuration not stated) it is “inactive”. The entry for `CC[C@H]1CN(C(=O)Nc2ccccc2)CC[C@H]1CC(=O)Nc1ccccc1` is “inactive”; for `COc1ccccc1OCc1cc(C(=O)NCc2n[nH]c3c2CCC3)n[nH]1` it is “inactive”; for `CN(C)C(=O)CC(O)c1cc2n(n1)CCN(C(=O)Cc1ccsc1)C2` (configuration not stated) it is “inactive”. On to `CC1(NC(=O)C2CC2)CN(c2ccc(OC(F)(F)F)cc2)C1`, for which the Potency entry is “inactive”.

For the compound `COc1ccc(C2Cn3cnc(C(=O)N4CCC(C(=O)NC5CCCC5)CC4)c3CO2)cc1` (configuration not stated), the Potency entry is “inactive”.

Consider `Cc1ccc(NC(=O)Cn2cccc2-c2nc(-c3ccc4c(c3)OCO4)no2)cc1Cl`, for which the Potency result is “inactive”. The entry for `Cc1cccc(N2C(=O)CSC23CCN(C(=O)C2CCC2)CC3)c1` is “inactive”; for `Cc1cn2nc(C(=O)NCc3ccc(F)cc3)cc2c(N2CCCC2)n1` it is “inactive”; for `Cc1ccc(C(=O)N2CC(N(Cc3cccnc3)CC(C)C)C2)s1` it is “inactive”.

As to `Cn1cccc1CN1CCC(N2CCC[S+]2(=O)[O-])CC1`, the Potency entry was “inactive”. On to `Cc1ccc(C2Cn3nnc(C(=O)N4CCC(C(=O)Nc5ccc(Cl)cc5)CC4)c3CO2)cc1` (configuration not stated), for which the Potency is 15.8 µM (active). `CC(C)CCN1CCC2(CC1)CC(=O)c1ccc(Cl)cc1O2`: the Potency was 44.7 µM (active). With `Cc1ccc(-c2nc(C(=O)N3CCN(c4ccccn4)CC3)no2)cc1` the figure was 14.1 µM (active); with `COc1ccc(C(=O)NCCC2CCN(C(=O)Nc3ccc(F)cc3F)CC2)cc1OC`, “inactive”; with `CCNC(=O)O[C@@H]1CO[C@H]2[C@@H]1OC[C@@H]2NC(=S)Nc1cccc2ccccc12`, “inactive”. Turning to `O=C(c1ccc(F)cc1)N1CCC2(CC1)CCN(Cc1cccs1)c1ccccc1O2`, the Potency entry was “inactive”. The entry for `Cn1cnnc1CC1CCN(c2nnnn2-c2ccccc2)CC1` is “inactive”.

As to `O=C(c1ccccc1-n1cccn1)N1CCN(Cc2ccccc2CO)CC1`, the Potency entry is “inactive”.

`CCc1noc(-c2cccn3c(CNC(=O)c4ccncc4)nnc23)n1`: the Potency entry is “inactive”. As for `CN(C)C[C@@H]1CN(C)C[C@H]1NC(=O)c1cc2ccccc2[nH]1`, the Potency was 39.8 µM (active). The entry for `O=C(Nc1ccccc1)N1CCC2(CC1)CC(Cc1ccccc1)=NO2` is “inactive”; for `CN1C(=O)C(CC(=O)N2CCC(C#N)CC2)(Cc2ccccc2)c2ccccc21` (configuration not stated) it is “inactive”; for `CCCCc1nc2cc(C(=O)N3CCCC3c3cc(C(C)C)on3)ccc2o1` (configuration not stated) it is “inactive”. With `O[C@H]1CC[C@@H](Cc2cc(-c3ccccc3)on2)O[C@@H]1CNCc1ccccc1` the entry was “inactive”; with `COc1ccc(-c2nccc3c(=O)cc(N(C)c4ccccc4)oc23)cn1`, “inactive”; with `O=C(Cn1cccc1-c1nc(-c2ccc(F)cc2)no1)Nc1cc(F)cc(F)c1`, “inactive”. The entry for `CN1N=C(C(=O)N2CCC(CCC(=O)Nc3ccc4c(c3)OCCO4)CC2)CCC1=O` is “inactive”; for `CN(CCc1cn[nH]c1)c1ccc(-c2nc(-c3ccccc3F)no2)cn1` it is 0.631 µM (active). On to `Cc1cccc(CN2CCc3nc(C(=O)Nc4ccc(Cl)cc4)oc3CC2)c1`, for which the Potency result is “inactive”. Regarding `Cc1noc(CC2CCOC3(CCN(C(=O)c4ccc(C#N)cc4)CC3)C2)n1` (configuration not stated), the Potency result was “inactive”. The entry for `C=CCN1C(=O)[C@@H]2C[C@@H](NC(=O)c3ccncc3)CCN2C1=O` is “inactive”; for `COc1ccc(OC)c(S(=O)(=O)N2CCCCCCNC(=O)CC2c2ccccc2)c1` (configuration not stated) it is “inactive”.

Consider `Cc1cccnc1C(=O)N[C@@H]1CN(c2ncccn2)C[C@H]1CO`, for which the Potency result was “inactive”. The figure for `CCNC(=O)C1C(c2cccc(NC(=O)c3ccc(OC)cc3)c2)OC(=O)N1Cc1ccc(C)cc1` (configuration not stated) is 11.2 µM (active); for `Cc1cccc2c(C3CCN(S(=O)(=O)c4cc(Cl)cc(Cl)c4)CC3)c[nH]c12` it is “inactive”; for `Cc1cc(C)cc(C(=O)NC2CCN(c3cc(-c4cccs4)[nH]n3)C2)c1` (configuration not stated) it is “inactive”. For `CSc1ccc(CNC(=O)c2cc3c(N4CCCC4)nc(C)cn3n2)cc1`, the Potency entry was “inactive”. In the case of `Cc1ccc(C(=O)N2CCCC(c3nc(-c4ccccc4)no3)CCNC(=O)CC2)cn1` (configuration not stated), the Potency was 28.2 µM (active). Consider `COc1ccc(CNC(=O)c2ccc3c(c2)N(C)C2CCCCN2C3=O)c(OC)c1` (configuration not stated), for which the Potency entry was “inactive”. The entry for `Cn1cnc(S(=O)(=O)N2CCC(N(C(=O)C3CC3)C3CCOCC3)CC2)c1` is “inactive”. With `CN(C)c1ccc(CN2CCC3(CC(Cc4ccccc4)=NO3)C2)cc1` (configuration not stated) the entry was “inactive”; with `NC(=O)c1cccc(-c2ncc3c(n2)OCCN(c2cccc(C(F)(F)F)c2)C3=O)c1`, “inactive”. With `CCOc1ccc(NC(=O)c2ccc3c(c2)N(C)C2CCCN2C3=O)cc1` (configuration not stated) the figure was 44.7 µM (active); with `COc1ccc(-c2cc(N3CCCC(NC(=O)c4ccsc4)C3)n[nH]2)cc1` (configuration not stated), 14.1 µM (active). `O=C(Nc1cccc(F)c1)c1cc2n(n1)CC(c1ccc(Cl)cc1)OC2` (configuration not stated): the Potency result was “inactive”. As for `CC(C)(C)c1ccc(N2C(=O)[C@@H]3C[C@@H](NC(=O)[C@@H](O)c4ccccc4)CCN3C2=O)cc1`, the Potency was 35.5 µM (active). With `Cc1ncoc1C(=O)N1CCCn2ccnc2C1c1ccccc1` (configuration not stated) the entry was “inactive”; with `CCN1c2cc(C(=O)Nc3ccccc3)ccc2C(=O)N2CCCC21` (configuration not stated), “inactive”.

In the case of `COc1ccc(NC(=O)CCC2CCN(S(=O)(=O)c3ccc(C)cc3)CC2)cc1F`, the Potency result was “inactive”. For `COc1cccc(C(O)c2nc(C(=O)Nc3ccccc3)c(C)o2)c1` (configuration not stated), the Potency result was “inactive”. With `O=C(Nc1ccc([C@@H](O)[C@H]2COCC(=O)N2Cc2ccccc2F)cc1)C1CCCCC1` the entry was “inactive”; with `CCNC(=O)N1CCCC1c1noc(CCC(=O)NCC2CC2)n1` (configuration not stated), “inactive”; with `COc1cccc(-c2nc(N3CCOCC3)cc3c2CN(CC2CC2)C3=O)c1`, “inactive”. Consider `COc1ccc(Nc2nc(-c3cccc(OC)c3OC)no2)cc1`, for which the Potency is 22.4 µM (active). The entry for `CC(C)Oc1cccc(-c2nc(C(=O)NCc3ccc(F)cc3)cs2)c1` is “inactive”; for `Cc1noc(-c2cccc(OC3CN(C(=O)NCCc4ccccc4)C3)c2)n1` it is “inactive”. The figure for `CCCNc1cc(N2CCC(CCC(=O)Nc3ccc(C)cc3)CC2)ncn1` is 28.2 µM (active); for `COc1ccc(C)cc1NC(=O)Nc1cccc(-c2ccc(N3CCCCC3)nn2)c1` it is 0.282 µM (active). With `Cc1cc(NC(=O)c2ccc3c(c2)OCCN(CCC(F)(F)F)C3)ccc1F` the entry was “inactive”. Turning to `COc1ccc(CN2CCc3nn(CC4CC4)c(=O)n3CC2)cc1`, the Potency result is “inactive”. The entry for `COc1ccc(S(=O)(=O)N2CCc3c(C(=O)NCc4ccncc4)cccc32)cc1` is “inactive”; for `Cc1cccc(CN2C[C@@H]3C(=O)N(Cc4ccc5c(c4)OCO5)C(=O)[C@@H]3C2)c1` it is “inactive”; for `Cc1ccc(C(=O)Nc2ccc3ncnc(N4CCCCC4)c3c2)s1` it is “inactive”. The entry for `C[C@H]1CN(C(=O)Nc2cc(F)cc(F)c2)C[C@@H]1c1nc(-c2ccncc2)no1` is “inactive”; for `COc1ccc(NC(=O)c2ccc(CN3C(=O)NC4(CCOCC4)C3=O)cc2)c(OC)c1` it is “inactive”. The entry for `CCOC(=O)C1CCN(C(=O)c2ccc(-c3ccc(N4CCCCCC4)nc3)cc2)CC1` is “inactive”; for `CC(C)CN1CCN(C2CCOC3(CCN(C(=O)C4CCCC4)CC3)C2)CC1` (configuration not stated) it is “inactive”.

With `COc1ccccc1Nc1cnc2ccc(-c3ccc(OC)c(OC)c3)nn12`, the Potency entry was “inactive”. The figure for `Cc1ccc(C(=O)N2CCC(CCC(=O)N3CCc4ccccc4C3)CC2)cc1` is 22.4 µM (active). The entry for `CN(C)Cc1cn2c(=O)n(C)cc(-c3cccc(OCc4ccccc4)c3)c2n1` is “inactive”; for `COCc1nncn1C1CCN(C(=O)c2ccccc2F)CC1` it is “inactive”. Consider `CN1c2cc(C(=O)N3CCC(C(N)=O)CC3)ccc2C(=O)N2CCCCC21` (configuration not stated), for which the Potency result is “inactive”.

With `O=C(NC1CCN(c2cc(-c3ccc(F)cc3)[nH]n2)C1)c1ccc2c(c1)OCO2` (configuration not stated), the Potency result was “inactive”. As for `c1c[nH]c(CNC[C@H]2Cn3ccnc3CO2)n1`, the Potency result was “inactive”.

For `COc1ccc(C(=O)N2CCC3(CC2)CC(OC)CCO3)cc1OC` (configuration not stated), the Potency result was “inactive”. With `Cc1ccc([S+](=O)([O-])N2CCn3c(nn(-c4ccncc4)c3=O)C2)cc1` the entry was “inactive”; with `Cc1cccnc1NC(=O)C1c2ccccc2C(=O)N(C2CCCC2)C12CCCC2` (configuration not stated), “inactive”. With `COc1ccc(CN2CCC3(CC2)CC(=O)c2ccc(Cl)cc2O3)cc1` the entry was “inactive”; with `CN(CCCNC1CCC2(CCNCC2)CC1)c1ccccc1`, “inactive”.
